The target in assay [1] is T1, cGMP-dependent protein kinase 1 (Homo sapiens) (UniProt Q13976).
T1 sequence (whole entry): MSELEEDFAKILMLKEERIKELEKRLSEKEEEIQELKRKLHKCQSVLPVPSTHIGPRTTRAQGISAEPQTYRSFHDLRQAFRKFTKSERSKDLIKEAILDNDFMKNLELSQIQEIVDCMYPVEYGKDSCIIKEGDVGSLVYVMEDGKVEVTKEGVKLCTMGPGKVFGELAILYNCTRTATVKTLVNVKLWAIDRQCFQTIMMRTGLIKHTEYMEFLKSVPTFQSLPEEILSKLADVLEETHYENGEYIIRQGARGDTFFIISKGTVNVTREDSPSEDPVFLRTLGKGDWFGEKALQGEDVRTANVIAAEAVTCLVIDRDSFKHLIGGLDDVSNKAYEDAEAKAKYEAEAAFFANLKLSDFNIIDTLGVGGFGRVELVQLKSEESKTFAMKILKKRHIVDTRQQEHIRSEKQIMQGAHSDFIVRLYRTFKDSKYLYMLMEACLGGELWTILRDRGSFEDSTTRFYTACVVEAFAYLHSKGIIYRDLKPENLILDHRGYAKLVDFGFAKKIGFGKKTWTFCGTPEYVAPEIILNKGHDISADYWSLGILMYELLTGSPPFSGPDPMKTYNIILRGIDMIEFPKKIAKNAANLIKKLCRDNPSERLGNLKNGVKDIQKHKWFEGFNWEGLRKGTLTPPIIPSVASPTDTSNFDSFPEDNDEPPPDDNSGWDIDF
The settings on record: at 1 µM.

Assay [2] deals with T1, cGMP-dependent protein kinase 1 (Homo sapiens). The settings on record: at 10 µM.
For assay [3] the target is unchanged. The settings on record: at 1 µM. The source holds these as a separate data set.
Assay [4] has the same target. The settings on record: at 10 µM. This is another data set of the same source.
Assay [5] deals with T2, MAP kinase-activated protein kinase 5 (Homo sapiens) (UniProt Q8IW41).
T2 sequence (whole entry): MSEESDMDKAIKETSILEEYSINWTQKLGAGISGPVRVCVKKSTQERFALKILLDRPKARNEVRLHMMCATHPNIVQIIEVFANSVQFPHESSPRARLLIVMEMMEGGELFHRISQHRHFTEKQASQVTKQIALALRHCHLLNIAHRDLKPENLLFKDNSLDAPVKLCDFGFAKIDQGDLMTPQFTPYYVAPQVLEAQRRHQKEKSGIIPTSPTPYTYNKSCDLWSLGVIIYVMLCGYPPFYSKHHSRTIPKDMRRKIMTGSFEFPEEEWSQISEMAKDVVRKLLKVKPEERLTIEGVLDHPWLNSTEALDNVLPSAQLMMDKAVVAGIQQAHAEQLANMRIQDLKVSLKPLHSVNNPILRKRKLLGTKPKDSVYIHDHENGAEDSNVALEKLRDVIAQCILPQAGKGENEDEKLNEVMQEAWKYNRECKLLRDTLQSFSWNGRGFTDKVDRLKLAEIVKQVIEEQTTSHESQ
Particulars: at 1 µM.

Assay [6] deals with T2, MAP kinase-activated protein kinase 5 (Homo sapiens). Particulars: at 10 µM.
Assay [7] has as its target Serine/threonine-protein kinase N2 (Homo sapiens) (UniProt Q16513). Particulars: at 1 µM.
Assay [8] shares this target. The settings on record: at 10 µM.
Assay [9] addresses Tyrosine-protein kinase FRK (Homo sapiens) (UniProt P42685). Particulars: at 1 µM.
For assay [10] the target is unchanged. Particulars: at 10 µM.
For assay [11], the target named is T3, Phosphorylase b kinase gamma catalytic chain, liver/testis isoform (Homo sapiens) (UniProt P15735).
T3 sequence (whole entry): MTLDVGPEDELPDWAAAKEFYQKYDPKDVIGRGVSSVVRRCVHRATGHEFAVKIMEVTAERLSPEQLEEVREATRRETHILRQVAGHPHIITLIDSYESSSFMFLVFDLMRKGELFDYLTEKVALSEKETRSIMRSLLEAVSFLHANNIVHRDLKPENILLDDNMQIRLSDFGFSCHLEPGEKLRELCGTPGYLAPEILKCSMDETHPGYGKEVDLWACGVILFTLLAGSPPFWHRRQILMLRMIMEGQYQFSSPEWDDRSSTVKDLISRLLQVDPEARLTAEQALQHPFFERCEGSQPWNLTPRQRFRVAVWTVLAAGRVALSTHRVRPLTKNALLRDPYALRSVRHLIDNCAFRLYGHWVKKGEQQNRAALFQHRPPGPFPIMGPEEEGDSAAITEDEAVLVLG
The settings on record: at 1 µM.

In assay [12] the target is T3, Phosphorylase b kinase gamma catalytic chain, liver/testis isoform (Homo sapiens). The settings on record: at 10 µM.
Assay [13] deals with Serine/threonine-protein kinase pim-1 (Homo sapiens) (UniProt P11309). The settings on record: at 1 µM.
For assay [14] the target is unchanged. Particulars: at 10 µM.
Assay [15] concerns the target Serine/threonine-protein kinase pim-2 (Homo sapiens) (UniProt Q9P1W9). Particulars: at 1 µM.
For assay [16] the target is unchanged. Particulars: at 10 µM.
The target of assay [17] is Serine/threonine-protein kinase pim-3 (Homo sapiens) (UniProt Q86V86). The settings on record: at 1 µM.
The target is the same in assay [18]. Particulars: at 10 µM.
Assay [19] concerns the target Serine/threonine-protein kinase PLK1 (Homo sapiens) (UniProt P53350). Particulars: at 1 µM.
For assay [20] the target is unchanged. Particulars: at 10 µM.

Chain of Serine/threonine-protein kinase pim-1 (Homo sapiens) (P11309 whole entry, looked up): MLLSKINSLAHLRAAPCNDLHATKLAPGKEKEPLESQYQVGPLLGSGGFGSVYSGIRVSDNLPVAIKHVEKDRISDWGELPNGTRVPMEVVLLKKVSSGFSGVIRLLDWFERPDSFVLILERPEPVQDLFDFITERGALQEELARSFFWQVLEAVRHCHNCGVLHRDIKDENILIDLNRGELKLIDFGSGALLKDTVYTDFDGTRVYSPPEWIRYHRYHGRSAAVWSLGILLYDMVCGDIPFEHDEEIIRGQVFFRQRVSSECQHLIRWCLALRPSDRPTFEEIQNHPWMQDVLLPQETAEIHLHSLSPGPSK
Chain of Serine/threonine-protein kinase pim-2 (Homo sapiens) (Q9P1W9 whole entry, looked up): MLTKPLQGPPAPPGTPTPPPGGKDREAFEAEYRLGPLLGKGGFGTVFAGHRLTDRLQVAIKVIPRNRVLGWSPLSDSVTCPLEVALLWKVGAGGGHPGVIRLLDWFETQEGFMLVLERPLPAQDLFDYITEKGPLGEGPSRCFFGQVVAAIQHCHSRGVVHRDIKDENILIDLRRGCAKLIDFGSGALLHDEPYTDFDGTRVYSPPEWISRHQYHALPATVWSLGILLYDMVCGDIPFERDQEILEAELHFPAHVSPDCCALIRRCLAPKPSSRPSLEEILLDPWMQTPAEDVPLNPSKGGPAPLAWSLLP
Chain of Tyrosine-protein kinase FRK (Homo sapiens) (P42685 whole entry): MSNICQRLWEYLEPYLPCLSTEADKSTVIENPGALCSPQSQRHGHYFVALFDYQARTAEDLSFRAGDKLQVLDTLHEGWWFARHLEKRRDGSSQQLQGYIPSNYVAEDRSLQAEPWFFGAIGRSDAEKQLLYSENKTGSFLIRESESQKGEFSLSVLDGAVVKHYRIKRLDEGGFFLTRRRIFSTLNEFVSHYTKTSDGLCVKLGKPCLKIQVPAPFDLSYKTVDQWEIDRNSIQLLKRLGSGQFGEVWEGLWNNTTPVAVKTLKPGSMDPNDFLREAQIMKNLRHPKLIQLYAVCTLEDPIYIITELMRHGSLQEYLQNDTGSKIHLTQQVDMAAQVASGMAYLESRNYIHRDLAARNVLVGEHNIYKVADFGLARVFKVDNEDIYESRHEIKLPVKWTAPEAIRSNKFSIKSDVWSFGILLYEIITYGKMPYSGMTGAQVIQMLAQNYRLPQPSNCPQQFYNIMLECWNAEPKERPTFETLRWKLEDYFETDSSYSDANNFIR
Chain of Serine/threonine-protein kinase N2 (Homo sapiens) (Q16513 whole entry, looked up): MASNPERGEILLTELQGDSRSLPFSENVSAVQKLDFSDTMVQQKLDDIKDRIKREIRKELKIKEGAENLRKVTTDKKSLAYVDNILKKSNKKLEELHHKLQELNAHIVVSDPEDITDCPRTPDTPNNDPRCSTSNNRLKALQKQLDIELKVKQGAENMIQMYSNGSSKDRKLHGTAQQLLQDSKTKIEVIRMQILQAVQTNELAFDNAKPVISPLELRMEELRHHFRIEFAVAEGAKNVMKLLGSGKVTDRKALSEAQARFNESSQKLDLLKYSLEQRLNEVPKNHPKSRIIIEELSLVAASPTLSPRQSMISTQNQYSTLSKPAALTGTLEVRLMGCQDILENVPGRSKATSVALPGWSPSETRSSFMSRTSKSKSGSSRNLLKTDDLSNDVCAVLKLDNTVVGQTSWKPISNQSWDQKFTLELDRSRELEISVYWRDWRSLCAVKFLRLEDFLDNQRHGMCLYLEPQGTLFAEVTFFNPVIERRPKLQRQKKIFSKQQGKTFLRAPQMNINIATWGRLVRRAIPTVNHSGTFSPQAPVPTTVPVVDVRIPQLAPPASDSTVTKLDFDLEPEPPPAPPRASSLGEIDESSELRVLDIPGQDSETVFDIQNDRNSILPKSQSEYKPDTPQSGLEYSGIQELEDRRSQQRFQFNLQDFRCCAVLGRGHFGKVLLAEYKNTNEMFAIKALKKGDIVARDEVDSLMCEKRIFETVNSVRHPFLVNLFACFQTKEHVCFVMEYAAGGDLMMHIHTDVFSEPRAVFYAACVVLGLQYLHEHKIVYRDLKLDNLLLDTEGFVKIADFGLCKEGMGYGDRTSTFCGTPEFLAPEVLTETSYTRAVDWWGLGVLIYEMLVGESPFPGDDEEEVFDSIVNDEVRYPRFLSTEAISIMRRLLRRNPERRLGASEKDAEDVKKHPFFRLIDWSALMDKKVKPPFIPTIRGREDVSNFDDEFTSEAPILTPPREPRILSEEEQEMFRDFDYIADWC
Chain of Serine/threonine-protein kinase PLK1 (Homo sapiens) (P53350 whole entry): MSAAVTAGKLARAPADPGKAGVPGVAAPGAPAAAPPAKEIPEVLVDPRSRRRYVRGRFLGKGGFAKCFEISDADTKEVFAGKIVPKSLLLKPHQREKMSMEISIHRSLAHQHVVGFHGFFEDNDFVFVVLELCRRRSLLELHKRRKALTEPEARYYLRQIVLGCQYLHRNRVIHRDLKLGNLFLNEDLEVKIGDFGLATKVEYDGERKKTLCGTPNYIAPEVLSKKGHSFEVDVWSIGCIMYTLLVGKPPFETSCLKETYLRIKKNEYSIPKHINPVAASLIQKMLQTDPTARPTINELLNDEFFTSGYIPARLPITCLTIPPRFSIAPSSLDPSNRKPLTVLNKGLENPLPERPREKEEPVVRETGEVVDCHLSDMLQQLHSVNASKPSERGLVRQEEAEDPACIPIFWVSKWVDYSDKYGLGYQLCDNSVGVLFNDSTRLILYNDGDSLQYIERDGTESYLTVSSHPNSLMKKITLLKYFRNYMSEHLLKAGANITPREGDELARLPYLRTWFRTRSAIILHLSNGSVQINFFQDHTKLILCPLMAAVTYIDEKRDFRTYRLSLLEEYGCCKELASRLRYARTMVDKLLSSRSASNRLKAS

Regarding `O=C1NC(=O)/C(=C\c2ccc3nccnc3c2)S1`, the residual activity in assay [1] turned out to be 125%; in [2], 97%; in [3] it was 80%; in assay [4] it was 62%; in [5], 96%; in assay [6], 93%. Further, the residual activity in assay [7] is 103%; in assay [8] it was 94%; in [9], 110%; in [10], 93%; in [11], 90%; in [12], 50%. For the same compound, the residual activity in assay [13] stood at 42%; in assay [14], 10%; in assay [15] it was 75%; in assay [16] it was 22%; in assay [17] it was 61%; in assay [18] it was 14%. For the same compound, the residual activity in assay [19] was 80%; in assay [20], 64%.

`CO[C@H]1C[C@@H]2CC[C@@H](C)[C@@](O)(O2)C(=O)C(=O)N2CCCC[C@H]2C(=O)O[C@H]([C@H](C)C[C@@H]2CC[C@@H](O)[C@H](OC)C2)CC(=O)[C@H](C)/C=C(\C)[C@@H](O)[C@@H](OC)C(=O)[C@H](C)C[C@H](C)/C=C/C=C/C=C/1C`: the residual activity is 101% in assay [1]; 128% in assay [2]; 86% in [3]; 85% in assay [4]; 57% in assay [5]; 62% in assay [6]. The residual activity in assay [7] was 95%; in [8], 116%; in assay [9], 95%; in assay [10] it was 112%; in [11], 94%; in [12], 116%. Moreover, the residual activity in assay [13] was 105%; in assay [14], 141%; in assay [15], 110%; in assay [16], 142%; in assay [17], 97%; in assay [18], 93%. Also, the residual activity in assay [19] is 75%; in [20], 66%.

On to `CO[C@H]1[C@@H](OC)C[C@H](C)[C@@H](OC)C2=CC(=O)C=C(NC(=O)/C(C)=C/C=C/[C@H](OC)[C@@H](OC(N)=O)/C(C)=C/[C@@H]1C)C2=O`, for which the residual activity in [1] amounted to 102%; in [2], 105%; in [3], 85%; in [4], 81%; in [5] it was 107%; in assay [6] it was 95%. Moreover, the residual activity in assay [7] amounted to 111%; in [8], 96%; in assay [9] it was 114%; in assay [10] it was 93%; in assay [11], 97%; in assay [12] it was 100%. Besides, the residual activity in [13] worked out at 85%; in [14], 93%; in assay [15], 99%; in assay [16] it was 129%; in [17], 98%; in [18], 96%. For the same compound, the residual activity stood at 86% in [19] and 70% in assay [20].

For `COc1cc2ncnc(Nc3ccc(O)c(Br)c3)c2cc1OC`, the residual activity in assay [1] turned out to be 94%; in assay [2], 76%; in assay [3], 70%; in assay [4], 47%; in [5], 77%; in assay [6], 70%. Moreover, the residual activity came out at 87% in assay [7]; 61% in assay [8]; 35% in [9]; 5% in assay [10]; 97% in assay [11]; 94% in [12]. In addition, the residual activity in assay [13] came to 66%; in [14] it was 29%; in assay [15] it was 78%; in assay [16] it was 66%; in [17], 87%; in assay [18], 70%. Also, the residual activity in [19] was 64%; in [20], 54%.

As to `Nc1ccc2ncnc(NCCc3ccc(Oc4ccccc4)cc3)c2c1`, the residual activity in assay [1] stood at 108%; in [2] it was 109%; in assay [3], 86%; in assay [4], 75%; in [5] it was 89%; in assay [6] it was 90%. In addition, the residual activity is 98% in [7]; 78% in assay [8]; 93% in [9]; 109% in [10]; 88% in assay [11]; 75% in assay [12]. For the same compound, the residual activity in assay [13] is 100%; in assay [14], 93%; in [15], 93%; in [16], 136%; in [17], 90%; in assay [18] it was 89%. Besides, the residual activity worked out at 90% in [19] and 85% in [20].

Take `CN(C)c1ccc(/C=C2\C(=O)Nc3ccccc32)cc1`: the residual activity amounted to 121% in [1]; 115% in [2]; 65% in assay [3]; 84% in assay [4]; 113% in assay [5]; 65% in assay [6]. Further, the residual activity was 113% in assay [7]; 120% in assay [8]; 97% in assay [9]; 76% in [10]; 98% in assay [11]; 85% in [12]. The residual activity was determined as 77% in assay [13]; 93% in assay [14]; 92% in assay [15]; 112% in assay [16]; 106% in [17]; 91% in assay [18]. Besides, the values for the residual activity in [19] and in [20] were 88% and 76%, respectively.

For the compound `Cn1nc2c3c(cccc31)C(=O)c1ccccc1-2`, the residual activity in assay [1] was found to be 86%; in assay [2], 95%; in assay [3] it was 100%; in assay [4], 6%; in [5], 76%; in [6], 44%. Further, the residual activity in assay [7] was 95%; in assay [8] it was 77%; in assay [9], 87%; in assay [10] it was 64%; in [11], 102%; in assay [12], 84%. The residual activity is 71% in [13]; 45% in [14]; 91% in [15]; 44% in assay [16]; 80% in [17]; 66% in assay [18]. Besides, the residual activity is 81% in assay [19] and 77% in assay [20].

The values above are taken from ChEMBL document CHEMBL2218924, “A broad activity screen in support of a chemogenomic map for kinase signalling research and drug discovery” (Biochem J, 2013).
